# Reference: PubChem BioAssay AID1159580 (chemical genetic matrix, 2015)
# The campaign covered roughly 5,500 compounds. About 2,000 (36%) were called active. Roughly 18% stayed inconclusive and do not appear here. The list shows a part of the results. Unmarked numbers belong to inactive results. No stated cut-off is given here; in the data, active means normalized growth mostly below about 0.91 (no sharp cut-off); inconclusive means no clear call, values can overlap the other calls; inactive means mostly above about 0.92.
# Test: chemical genetic growth profiling, strain panel (AID 1159580);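 further: tested at 20 µM; growth read once vehicle control cultures reached saturation at 30 °C; 1 = growth at the plate median or of vehicle wells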
# Conditions: S. cerevisiae deletion strains, growth OD
# [1] = locus YAR019C, strain CDC15, stronger effect = lower value
# [2] = locus YBL105C, strain PKC1, stronger effect = lower value
# [3] = locus YBR135W, strain CKS1, stronger effect = lower value
# [4] = locus YBR136W, strain MEC1, stronger effect = lower value
# [5] = locus YBR160W, strain CDC28, stronger effect = lower value
# [6] = locus YDL017W, strain CDC7, stronger effect = lower value
# [7] = locus YDL028C, strain MPS1, stronger effect = lower value
# [8] = locus YDL101C, strain DUN1, stronger effect = lower value
# [9] = locus YDL108W, strain KIN28, stronger effect = lower value
# [10] = locus YDL132W, strain cdc53, stronger effect = lower value
# [11] = locus YDL214C, strain PRR2, stronger effect = lower value
# [12] = locus YDR052C, strain DBF4, stronger effect = lower value
# [13] = locus YDR054C, strain cdc34, stronger effect = lower value
# [14] = locus YDR226W, strain ADK1, stronger effect = lower value
# [15] = locus YDR477W, strain SNF1, stronger effect = lower value
# [16] = locus YER123W, strain YCK3, stronger effect = lower value
# [17] = locus YER133W, strain GLC7, stronger effect = lower value
# [18] = locus YFL009W, strain cdc4, stronger effect = lower value
# [19] = locus YFL029C, strain CAK1, stronger effect = lower value
# [20] = locus YFR003C, strain YPI1, stronger effect = lower value
# [21] = locus YFR019W, strain FAB1, stronger effect = lower value
# [22] = locus YFR028C, strain CDC14, stronger effect = lower value
# [23] = locus YGR040W, strain KSS1, stronger effect = lower value
# [24] = locus YGR052W, strain FMP48, stronger effect = lower value
# [25] = locus YGR092W, strain DBF2, stronger effect = lower value
# [26] = locus YHR030C, strain SLT2, stronger effect = lower value
# [27] = locus YHR079C, strain IRE1, stronger effect = lower value
# [28] = locus YHR082C, strain KSP1, stronger effect = lower value
# [29] = locus YHR205W, strain SCH9, stronger effect = lower value
# [30] = locus YIL147C, strain SLN1, stronger effect = lower value
# [31] = locus YJL095W, strain BCK1, stronger effect = lower value
# [32] = locus YJL128C, strain PBS2, stronger effect = lower value
# [33] = locus YJL157C, strain FAR1, stronger effect = lower value
# [34] = locus YJR016C, strain ILV3, stronger effect = lower value
# [35] = locus YJR066W, strain TOR1 (second series), stronger effect = lower value
# [36] = locus YJR066W, strain TOR1, stronger effect = lower value
# [37] = locus YKL048C, strain ELM1, stronger effect = lower value
# [38] = locus YKL067W, strain YNK1, stronger effect = lower value
# [39] = locus YKL101W, strain HSL1, stronger effect = lower value
# [40] = locus YKL193C, strain SDS22, stronger effect = lower value
# [41] = locus YKL203C, strain TOR2, stronger effect = lower value
# [42] = locus YLR113W, strain HOG1, stronger effect = lower value
# [43] = locus YLR133W, strain CKI1, stronger effect = lower value
# [44] = locus YLR403W, strain SFP1, stronger effect = lower value
# [45] = locus YML070W, strain DAK1, stronger effect = lower value
# [46] = locus YMR001C, strain CDC5, stronger effect = lower value
# [47] = locus YMR205C, strain PFK2 (second series), stronger effect = lower value
# [48] = locus YMR277W, strain FCP1, stronger effect = lower value
# [49] = locus YNL006W, strain LST8, stronger effect = lower value
# [50] = locus YNL020C, strain ARK1, stronger effect = lower value
# [51] = locus YNL161W, strain CBK1, stronger effect = lower value
# [52] = locus YNL183C, strain NPR1, stronger effect = lower value
# [53] = locus YNL207W, strain RIO2, stronger effect = lower value
# [54] = locus YNL222W, strain SSU72, stronger effect = lower value
# [55] = locus YNL307C, strain MCK1 (second series), stronger effect = lower value
# [56] = locus YOL078W, strain AVO1, stronger effect = lower value
# [57] = locus YOL136C, strain PFK27, stronger effect = lower value
# [58] = locus YOR061W, strain CKA2, stronger effect = lower value
# [59] = locus YOR119C, strain RIO1, stronger effect = lower value
# [60] = locus YOR231W, strain MKK1, stronger effect = lower value
# [61] = locus YOR329C, strain SCD5, stronger effect = lower value
# [62] = locus YPL031C, strain PHO85, stronger effect = lower value
# [63] = locus YPL153C, strain RAD53, stronger effect = lower value
# [64] = locus YPL204W, strain HRR25, stronger effect = lower value
# [65] = locus YPL209C, strain IPL1, stronger effect = lower value
# [66] = locus YPL256C, strain CLN2, stronger effect = lower value
# [67] = locus YPR025C, strain CCL1, stronger effect = lower value
# [68] = locus YPR106W, strain ISR1, stronger effect = lower value
# [69] = locus YPR111W, strain DBF20, stronger effect = lower value
# [70] = strain NNK1, stronger effect = lower value
# [71] = strain TSCII, stronger effect = lower value
compound,measurement,setting,value
CCC1(c2ccccc2)OC(c2cc(Cl)cc(Cl)c2O)Nc2ccccc21 (configuration not stated),normalized growth,[1],0.96
same,normalized growth,[2],0.964
same,normalized growth,[3],0.965
same,normalized growth,[4],0.968
same,normalized growth,[5],0.964
same,normalized growth,[6],0.965
same,normalized growth,[7],0.966
same,normalized growth,[8],0.986
same,normalized growth,[9],0.968
same,normalized growth,[10],0.963
same,normalized growth,[11],0.705
same,normalized growth,[12],0.976
same,normalized growth,[13],0.954
same,normalized growth,[14],0.97
same,normalized growth,[15],0.689 (active)
same,normalized growth,[16],0.513 (active)
same,normalized growth,[17],0.734
same,normalized growth,[18],0.962
same,normalized growth,[19],0.967
same,normalized growth,[20],0.958
same,normalized growth,[21],0.738 (active)
same,normalized growth,[22],0.963
same,normalized growth,[23],0.689 (active)
same,normalized growth,[24],0.651
same,normalized growth,[25],0.233 (active)
same,normalized growth,[26],0.449 (active)
same,normalized growth,[27],0.461 (active)
same,normalized growth,[28],0.689
same,normalized growth,[29],0.639
same,normalized growth,[30],0.964
same,normalized growth,[31],0.464 (active)
same,normalized growth,[32],0.93
same,normalized growth,[33],0.564 (active)
same,normalized growth,[34],0.962
same,normalized growth,[35],0.633
same,normalized growth,[36],0.572
same,normalized growth,[37],0.717 (active)
same,normalized growth,[38],0.696 (active)
same,normalized growth,[39],0.678 (active)
same,normalized growth,[40],0.971
same,normalized growth,[41],0.751
same,normalized growth,[42],0.539 (active)
same,normalized growth,[43],0.623 (active)
same,normalized growth,[44],0.572 (active)
same,normalized growth,[45],0.561 (active)
same,normalized growth,[46],0.971
same,normalized growth,[47],0.688 (active)
same,normalized growth,[48],0.968
same,normalized growth,[49],0.969
same,normalized growth,[50],0.552 (active)
same,normalized growth,[51],0.962
same,normalized growth,[52],0.646
same,normalized growth,[53],0.96
same,normalized growth,[54],0.956
same,normalized growth,[55],0.551 (active)
same,normalized growth,[56],0.967
same,normalized growth,[57],0.452 (active)
same,normalized growth,[58],0.469 (active)
same,normalized growth,[59],0.753
same,normalized growth,[60],0.476 (active)
same,normalized growth,[61],0.962
same,normalized growth,[62],0.685
same,normalized growth,[63],0.562 (active)
same,normalized growth,[64],0.604 (active)
same,normalized growth,[65],0.954
same,normalized growth,[66],0.47 (active)
same,normalized growth,[67],0.96
same,normalized growth,[68],0.954
same,normalized growth,[69],0.957
same,normalized growth,[70],0.963
same,normalized growth,[71],0.966
O=S(=O)(Nc1ccc(-n2nc(C(F)(F)F)cc2-c2cccs2)cc1)c1ccc(F)cc1,normalized growth,[1],0.993
same,normalized growth,[2],0.979
same,normalized growth,[3],0.997
same,normalized growth,[4],0.991
same,normalized growth,[5],0.998
same,normalized growth,[6],0.99
same,normalized growth,[7],0.995
same,normalized growth,[8],0.993
same,normalized growth,[9],1
same,normalized growth,[10],0.989
same,normalized growth,[11],0.986
same,normalized growth,[12],0.98
same,normalized growth,[13],0.982
same,normalized growth,[14],0.996
same,normalized growth,[15],0.991
same,normalized growth,[16],0.979
same,normalized growth,[17],0.973
same,normalized growth,[18],0.991
same,normalized growth,[19],0.994
same,normalized growth,[20],0.99
same,normalized growth,[21],0.985
same,normalized growth,[22],0.997
same,normalized growth,[23],0.987
same,normalized growth,[24],1.04
same,normalized growth,[25],0.99
same,normalized growth,[26],1.01
same,normalized growth,[27],0.993
same,normalized growth,[28],1.06
same,normalized growth,[29],0.983
same,normalized growth,[30],0.99
same,normalized growth,[31],1.04
same,normalized growth,[32],0.951
same,normalized growth,[33],0.979
same,normalized growth,[34],0.999
same,normalized growth,[35],0.956
same,normalized growth,[36],1.04
same,normalized growth,[37],0.991
same,normalized growth,[38],0.991
same,normalized growth,[39],0.995
same,normalized growth,[40],0.986
same,normalized growth,[41],1.04
same,normalized growth,[42],0.938
same,normalized growth,[43],0.983
same,normalized growth,[44],0.972
same,normalized growth,[45],0.992
same,normalized growth,[46],0.989
same,normalized growth,[47],0.995
same,normalized growth,[48],0.992
same,normalized growth,[49],0.991
same,normalized growth,[50],0.987
same,normalized growth,[51],0.989
same,normalized growth,[52],1.02
same,normalized growth,[53],0.993
same,normalized growth,[54],0.99
same,normalized growth,[55],0.996
same,normalized growth,[56],0.994
same,normalized growth,[57],0.973
same,normalized growth,[58],0.998
same,normalized growth,[59],1.05
same,normalized growth,[60],0.974
same,normalized growth,[61],0.988
same,normalized growth,[62],0.986
same,normalized growth,[63],0.997
same,normalized growth,[64],0.966
same,normalized growth,[65],0.988
same,normalized growth,[66],0.94
same,normalized growth,[67],0.993
same,normalized growth,[68],0.978
same,normalized growth,[69],0.974
same,normalized growth,[70],0.975
same,normalized growth,[71],0.995
